Source: PMC7862700, “An all-to-all approach to the identification of sequence-specific readers for epigenetic DNA modifications on cytosine”

Experiments:
Assay in all cases: DAPPL (digital affinity profiling via proximity ligation, sequencing); 10 mM Tris-HCl pH 7.5, 50 mM NaCl, 1 mM DTT, 4% glycerol, room temperature, 30 min; GST-TFs on glutathione beads, 16-mer random dsDNA library, 0.1% formaldehyde crosslink after washing; high values mean tight binding
Conditions in all cases: protein: recombinant; tags: N-terminal GST; dsDNA, one strand shown
[1] = target: T1, GABPA (Homo sapiens, UniProt Q06546 1-454)
T1 sequence: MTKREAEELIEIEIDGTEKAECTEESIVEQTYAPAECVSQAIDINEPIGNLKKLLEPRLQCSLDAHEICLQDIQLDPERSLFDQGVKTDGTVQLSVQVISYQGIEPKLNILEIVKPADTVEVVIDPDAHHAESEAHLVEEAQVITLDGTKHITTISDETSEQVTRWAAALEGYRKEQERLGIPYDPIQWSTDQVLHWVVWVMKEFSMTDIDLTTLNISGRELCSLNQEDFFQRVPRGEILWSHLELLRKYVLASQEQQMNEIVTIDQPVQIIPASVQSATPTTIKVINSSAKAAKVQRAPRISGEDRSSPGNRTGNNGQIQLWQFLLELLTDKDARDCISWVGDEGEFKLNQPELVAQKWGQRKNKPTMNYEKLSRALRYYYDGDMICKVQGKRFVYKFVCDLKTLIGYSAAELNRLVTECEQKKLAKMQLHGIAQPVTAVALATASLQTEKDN
Method in brief: (§1)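 After expression in yeast as GST fusions, human transcription factors were bound to glutathione beads, DNA-barcoded and mixed with a tag-only sample. The pools were incubated with 200 nmole of a 16-mer random double-stranded DNA library in Tris/NaCl/DTT/glycerol buffer (30 min, room temperature), washed and crosslinked with 0.1% formaldehyde. Proximity ligation with BsaI/T4 ligase ran for 1 h at 37 °C, before PCR amplification and sequencing on an Illumina NextSeq500. Binding signal is a hexamer's read frequency for a factor divided by its frequency for the tag-only sample.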

[2] = target: ETV5 (Homo sapiens, UniProt P41161 1-510)
ETV5, sequence (P41161 whole entry): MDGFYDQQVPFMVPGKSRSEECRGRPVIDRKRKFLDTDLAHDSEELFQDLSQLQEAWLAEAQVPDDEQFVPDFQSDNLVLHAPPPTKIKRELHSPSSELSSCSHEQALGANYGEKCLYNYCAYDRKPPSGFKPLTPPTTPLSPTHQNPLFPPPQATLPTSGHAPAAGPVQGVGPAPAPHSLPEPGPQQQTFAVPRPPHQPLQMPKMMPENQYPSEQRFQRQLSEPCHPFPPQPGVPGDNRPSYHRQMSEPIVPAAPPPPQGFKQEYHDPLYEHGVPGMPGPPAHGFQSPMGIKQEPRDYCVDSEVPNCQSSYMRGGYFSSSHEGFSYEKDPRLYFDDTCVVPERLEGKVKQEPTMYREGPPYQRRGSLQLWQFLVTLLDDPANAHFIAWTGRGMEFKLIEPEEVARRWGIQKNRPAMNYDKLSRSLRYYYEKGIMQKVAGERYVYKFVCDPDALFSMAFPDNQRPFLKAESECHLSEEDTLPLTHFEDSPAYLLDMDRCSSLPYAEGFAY
Method in brief: as §1

[3] = target: T2, SPIC (Homo sapiens, UniProt Q8N5J4 1-248)
T2 sequence: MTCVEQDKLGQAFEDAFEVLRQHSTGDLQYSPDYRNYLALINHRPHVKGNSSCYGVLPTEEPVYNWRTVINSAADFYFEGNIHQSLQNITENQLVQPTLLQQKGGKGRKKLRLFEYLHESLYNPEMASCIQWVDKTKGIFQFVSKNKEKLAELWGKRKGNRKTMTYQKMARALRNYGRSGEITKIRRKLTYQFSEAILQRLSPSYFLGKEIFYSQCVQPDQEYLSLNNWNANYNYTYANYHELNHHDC
Method in brief: as §1

[4] = target: T3, ERF (Homo sapiens, UniProt P50548 1-548)
T3 sequence: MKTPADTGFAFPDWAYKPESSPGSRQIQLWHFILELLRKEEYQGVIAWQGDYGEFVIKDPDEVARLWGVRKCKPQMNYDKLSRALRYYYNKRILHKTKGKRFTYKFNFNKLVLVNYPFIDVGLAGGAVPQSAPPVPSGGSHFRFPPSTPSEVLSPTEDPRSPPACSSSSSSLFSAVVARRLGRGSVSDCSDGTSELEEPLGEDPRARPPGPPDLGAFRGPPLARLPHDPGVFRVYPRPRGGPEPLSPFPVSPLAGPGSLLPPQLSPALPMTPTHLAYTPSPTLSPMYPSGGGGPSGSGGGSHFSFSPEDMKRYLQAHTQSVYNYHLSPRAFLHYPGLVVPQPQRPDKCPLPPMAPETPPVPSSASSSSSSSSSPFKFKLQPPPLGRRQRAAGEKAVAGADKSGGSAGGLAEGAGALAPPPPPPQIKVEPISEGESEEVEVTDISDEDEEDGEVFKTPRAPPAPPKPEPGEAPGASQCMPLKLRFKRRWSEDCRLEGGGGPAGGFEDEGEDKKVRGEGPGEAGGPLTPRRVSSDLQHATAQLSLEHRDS
Method in brief: as §1

[5] = target: T4, SPDEF (Homo sapiens, UniProt O95238 1-335)
T4 sequence: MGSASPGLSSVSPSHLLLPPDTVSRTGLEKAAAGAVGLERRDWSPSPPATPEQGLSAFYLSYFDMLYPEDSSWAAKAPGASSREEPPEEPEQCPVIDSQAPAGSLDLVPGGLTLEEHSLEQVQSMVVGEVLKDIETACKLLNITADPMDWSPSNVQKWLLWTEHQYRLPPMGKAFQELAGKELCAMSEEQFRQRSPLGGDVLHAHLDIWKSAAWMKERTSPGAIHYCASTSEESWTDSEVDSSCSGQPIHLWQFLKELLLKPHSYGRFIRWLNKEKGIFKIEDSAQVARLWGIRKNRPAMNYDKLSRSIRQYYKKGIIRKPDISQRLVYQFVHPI
Method in brief: as §1

[6] = target: T5, ELK1 (Homo sapiens, UniProt P19419 1-428)
T5 sequence: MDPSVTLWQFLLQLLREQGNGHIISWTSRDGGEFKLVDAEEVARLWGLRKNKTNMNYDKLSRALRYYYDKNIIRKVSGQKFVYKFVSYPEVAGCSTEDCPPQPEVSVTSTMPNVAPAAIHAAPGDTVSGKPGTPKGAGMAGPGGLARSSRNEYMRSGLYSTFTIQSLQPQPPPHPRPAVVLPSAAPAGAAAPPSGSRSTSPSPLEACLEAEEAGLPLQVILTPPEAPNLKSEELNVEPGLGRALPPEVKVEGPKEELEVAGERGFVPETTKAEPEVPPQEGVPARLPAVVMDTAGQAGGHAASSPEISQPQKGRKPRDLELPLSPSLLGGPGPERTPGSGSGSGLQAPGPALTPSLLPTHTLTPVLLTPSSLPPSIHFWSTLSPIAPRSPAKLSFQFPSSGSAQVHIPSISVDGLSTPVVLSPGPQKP
Method in brief: as §1

[7] = target: T6, EHF (Homo sapiens, UniProt Q9NZC4 1-300)
T6 sequence: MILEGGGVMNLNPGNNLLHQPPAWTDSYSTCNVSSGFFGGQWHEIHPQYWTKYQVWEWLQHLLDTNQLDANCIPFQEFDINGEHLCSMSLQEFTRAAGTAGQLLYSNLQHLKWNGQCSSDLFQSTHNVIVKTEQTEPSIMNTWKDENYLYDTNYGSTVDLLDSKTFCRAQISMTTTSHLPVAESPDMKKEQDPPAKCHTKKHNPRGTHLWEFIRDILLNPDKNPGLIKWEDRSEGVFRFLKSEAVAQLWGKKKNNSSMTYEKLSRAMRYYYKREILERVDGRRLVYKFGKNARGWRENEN
Method in brief: as §1

[8] = target: T7, ELK3 (Homo sapiens, UniProt P41970 1-407)
T7 sequence: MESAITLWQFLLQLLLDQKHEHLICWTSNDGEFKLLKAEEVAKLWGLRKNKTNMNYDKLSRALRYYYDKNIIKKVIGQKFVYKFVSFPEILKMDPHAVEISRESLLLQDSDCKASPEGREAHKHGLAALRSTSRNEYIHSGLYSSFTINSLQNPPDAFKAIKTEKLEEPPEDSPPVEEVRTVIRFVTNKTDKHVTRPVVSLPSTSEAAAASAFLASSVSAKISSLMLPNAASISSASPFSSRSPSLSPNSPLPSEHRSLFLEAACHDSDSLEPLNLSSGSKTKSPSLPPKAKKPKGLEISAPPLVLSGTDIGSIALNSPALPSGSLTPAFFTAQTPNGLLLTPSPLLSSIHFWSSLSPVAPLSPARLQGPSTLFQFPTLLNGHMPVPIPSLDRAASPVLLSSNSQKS
Method in brief: as §1

[9] = target: T8, ELF3 (Homo sapiens, UniProt P78545 1-371)
T8 sequence: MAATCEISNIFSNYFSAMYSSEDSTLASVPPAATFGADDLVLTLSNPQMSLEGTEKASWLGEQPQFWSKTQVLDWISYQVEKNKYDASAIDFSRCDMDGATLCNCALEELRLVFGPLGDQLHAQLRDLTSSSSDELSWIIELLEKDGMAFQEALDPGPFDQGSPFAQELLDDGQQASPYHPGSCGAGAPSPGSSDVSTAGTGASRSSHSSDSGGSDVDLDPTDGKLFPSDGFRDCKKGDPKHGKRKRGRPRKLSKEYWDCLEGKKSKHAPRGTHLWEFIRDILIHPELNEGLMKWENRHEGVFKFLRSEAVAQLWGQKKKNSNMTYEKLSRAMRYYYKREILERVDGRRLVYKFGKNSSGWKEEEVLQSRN
Method in brief: as §1

[10] = target: T9, ETS2 (Homo sapiens, UniProt P15036 1-469)
T9 sequence: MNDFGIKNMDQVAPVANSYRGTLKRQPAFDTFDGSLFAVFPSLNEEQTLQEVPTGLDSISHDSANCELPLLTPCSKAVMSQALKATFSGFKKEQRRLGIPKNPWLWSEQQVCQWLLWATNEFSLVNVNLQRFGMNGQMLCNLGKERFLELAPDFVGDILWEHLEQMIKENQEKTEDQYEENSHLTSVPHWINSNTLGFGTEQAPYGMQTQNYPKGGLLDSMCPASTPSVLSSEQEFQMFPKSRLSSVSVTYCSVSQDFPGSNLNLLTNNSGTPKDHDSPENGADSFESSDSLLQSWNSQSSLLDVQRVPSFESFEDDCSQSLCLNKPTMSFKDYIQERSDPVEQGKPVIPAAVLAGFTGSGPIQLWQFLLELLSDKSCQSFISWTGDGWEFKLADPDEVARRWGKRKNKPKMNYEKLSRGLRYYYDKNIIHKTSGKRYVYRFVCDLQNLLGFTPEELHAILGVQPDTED
Method in brief: as §1

[11] = target: T10, ETV3 (Homo sapiens, UniProt P41162-2 1-143)
T10 sequence: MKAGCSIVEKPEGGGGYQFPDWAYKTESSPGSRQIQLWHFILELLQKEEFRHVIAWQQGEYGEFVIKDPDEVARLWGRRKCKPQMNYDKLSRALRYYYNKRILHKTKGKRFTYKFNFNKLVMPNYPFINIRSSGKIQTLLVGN
Method in brief: as §1

[12] = target: T11, ERG (Homo sapiens, UniProt P11308 1-479)
T11 sequence: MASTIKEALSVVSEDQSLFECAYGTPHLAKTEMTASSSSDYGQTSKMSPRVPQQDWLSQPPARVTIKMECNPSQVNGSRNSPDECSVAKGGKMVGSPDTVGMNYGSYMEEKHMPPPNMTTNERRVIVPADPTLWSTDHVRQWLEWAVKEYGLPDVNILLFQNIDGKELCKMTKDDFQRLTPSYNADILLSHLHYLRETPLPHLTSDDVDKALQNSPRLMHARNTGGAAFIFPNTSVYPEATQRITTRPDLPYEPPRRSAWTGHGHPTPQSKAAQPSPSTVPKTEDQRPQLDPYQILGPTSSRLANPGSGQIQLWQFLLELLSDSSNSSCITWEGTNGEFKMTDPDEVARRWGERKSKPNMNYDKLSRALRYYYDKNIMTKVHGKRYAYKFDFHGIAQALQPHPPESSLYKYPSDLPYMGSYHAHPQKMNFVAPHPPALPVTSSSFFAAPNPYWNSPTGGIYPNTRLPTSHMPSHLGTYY
Method in brief: as §1

[13] = target: ELF1 (Homo sapiens, UniProt P32519 1-619)
ELF1, sequence (P32519 whole entry): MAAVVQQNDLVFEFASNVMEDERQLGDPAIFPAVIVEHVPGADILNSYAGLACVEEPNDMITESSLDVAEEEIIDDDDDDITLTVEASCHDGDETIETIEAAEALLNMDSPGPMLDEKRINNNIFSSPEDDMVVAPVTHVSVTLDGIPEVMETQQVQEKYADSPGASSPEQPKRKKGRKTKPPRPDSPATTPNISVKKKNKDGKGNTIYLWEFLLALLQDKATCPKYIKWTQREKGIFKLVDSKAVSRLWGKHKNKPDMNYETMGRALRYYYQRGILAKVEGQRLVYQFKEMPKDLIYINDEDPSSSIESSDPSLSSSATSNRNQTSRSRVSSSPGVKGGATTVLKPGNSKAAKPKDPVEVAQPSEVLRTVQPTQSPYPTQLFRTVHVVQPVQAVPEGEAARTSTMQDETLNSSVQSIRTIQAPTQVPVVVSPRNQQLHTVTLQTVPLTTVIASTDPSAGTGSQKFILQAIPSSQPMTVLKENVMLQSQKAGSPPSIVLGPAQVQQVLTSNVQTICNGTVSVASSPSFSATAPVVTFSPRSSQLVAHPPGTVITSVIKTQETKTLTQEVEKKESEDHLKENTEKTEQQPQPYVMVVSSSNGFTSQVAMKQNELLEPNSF
Method in brief: as §1

[14] = target: SPIB (Homo sapiens, UniProt Q01892 1-262)
SPIB, sequence (Q01892 whole entry): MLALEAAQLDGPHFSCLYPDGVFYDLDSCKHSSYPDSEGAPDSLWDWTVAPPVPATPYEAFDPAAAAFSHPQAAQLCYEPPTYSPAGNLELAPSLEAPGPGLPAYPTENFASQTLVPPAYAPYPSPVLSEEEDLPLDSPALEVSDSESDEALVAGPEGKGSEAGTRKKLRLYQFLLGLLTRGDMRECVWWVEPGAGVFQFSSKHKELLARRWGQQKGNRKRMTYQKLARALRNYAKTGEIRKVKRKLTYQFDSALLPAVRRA
Method in brief: as §1

[15] = target: ELF4 (Homo sapiens, UniProt Q99607 1-663)
ELF4, sequence (Q99607 whole entry): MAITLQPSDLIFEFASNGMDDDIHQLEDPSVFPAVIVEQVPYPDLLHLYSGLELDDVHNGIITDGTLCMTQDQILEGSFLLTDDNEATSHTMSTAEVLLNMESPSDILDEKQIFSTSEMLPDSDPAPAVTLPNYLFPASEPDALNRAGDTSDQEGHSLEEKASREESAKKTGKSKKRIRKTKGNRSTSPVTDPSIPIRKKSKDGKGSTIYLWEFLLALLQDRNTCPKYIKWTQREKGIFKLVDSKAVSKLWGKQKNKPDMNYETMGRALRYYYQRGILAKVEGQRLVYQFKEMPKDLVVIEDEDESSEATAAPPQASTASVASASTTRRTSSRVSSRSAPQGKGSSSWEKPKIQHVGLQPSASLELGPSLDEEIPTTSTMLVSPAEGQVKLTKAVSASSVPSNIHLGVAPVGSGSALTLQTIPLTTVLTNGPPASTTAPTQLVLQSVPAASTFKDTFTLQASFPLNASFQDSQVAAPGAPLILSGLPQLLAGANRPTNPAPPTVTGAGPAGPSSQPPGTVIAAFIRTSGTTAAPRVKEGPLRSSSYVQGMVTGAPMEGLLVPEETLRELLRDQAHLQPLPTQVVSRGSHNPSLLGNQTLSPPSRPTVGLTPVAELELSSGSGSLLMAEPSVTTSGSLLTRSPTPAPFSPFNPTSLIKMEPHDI
Method in brief: as §1

[16] = target: T12, ETV7 (Homo sapiens, UniProt Q9Y603 1-341)
T12 sequence: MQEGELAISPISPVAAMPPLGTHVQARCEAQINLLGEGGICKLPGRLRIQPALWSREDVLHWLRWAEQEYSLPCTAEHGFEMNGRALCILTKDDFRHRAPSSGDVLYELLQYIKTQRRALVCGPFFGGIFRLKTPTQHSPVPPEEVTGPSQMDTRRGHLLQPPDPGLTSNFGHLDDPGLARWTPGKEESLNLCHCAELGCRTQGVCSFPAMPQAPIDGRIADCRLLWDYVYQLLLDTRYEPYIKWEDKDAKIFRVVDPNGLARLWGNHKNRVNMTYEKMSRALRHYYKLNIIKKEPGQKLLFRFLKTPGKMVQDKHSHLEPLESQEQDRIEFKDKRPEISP
Method in brief: as §1

[17] = target: ETV6 (Homo sapiens, UniProt P41212 1-452)
ETV6, sequence (P41212 whole entry): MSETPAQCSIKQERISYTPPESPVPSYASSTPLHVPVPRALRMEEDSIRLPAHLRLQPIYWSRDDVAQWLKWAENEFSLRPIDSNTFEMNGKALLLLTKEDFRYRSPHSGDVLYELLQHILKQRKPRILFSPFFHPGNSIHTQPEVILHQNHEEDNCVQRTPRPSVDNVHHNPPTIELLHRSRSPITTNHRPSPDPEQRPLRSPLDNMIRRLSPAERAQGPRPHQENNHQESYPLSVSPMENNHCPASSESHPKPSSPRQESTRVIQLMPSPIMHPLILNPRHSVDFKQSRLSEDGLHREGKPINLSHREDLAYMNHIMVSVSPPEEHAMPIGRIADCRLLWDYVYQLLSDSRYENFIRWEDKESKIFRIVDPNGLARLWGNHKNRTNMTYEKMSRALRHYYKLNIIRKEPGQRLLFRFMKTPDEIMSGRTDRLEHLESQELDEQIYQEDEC
Method in brief: as §1

Row | Sequence | binding signal [1] | binding signal [2] | binding signal [3] | binding signal [4] | binding signal [5] | binding signal [6] | binding signal [7] | binding signal [8] | binding signal [9] | binding signal [10] | binding signal [11] | binding signal [12] | binding signal [13] | binding signal [14] | binding signal [15] | binding signal [16] | binding signal [17]
1 | CTGTAG | 1.03 fold enrichment (6-mer frequency, TF over GST control) | 1.02 fold enrichment (6-mer frequency, TF over GST control) | 1.08 fold enrichment (6-mer frequency, TF over GST control) | 1.02 fold enrichment (6-mer frequency, TF over GST control) | 1.03 fold enrichment (6-mer frequency, TF over GST control) |  |  |  |  |  |  |  |  |  |  |  | 
2 | TATGAG | 1.03 fold enrichment (6-mer frequency, TF over GST control) | 1.02 fold enrichment (6-mer frequency, TF over GST control) | 1.16 fold enrichment (6-mer frequency, TF over GST control) | 1.1 fold enrichment (6-mer frequency, TF over GST control) | 1.01 fold enrichment (6-mer frequency, TF over GST control) | 1.02 fold enrichment (6-mer frequency, TF over GST control) | 1.04 fold enrichment (6-mer frequency, TF over GST control) | 1.02 fold enrichment (6-mer frequency, TF over GST control) | 1.08 fold enrichment (6-mer frequency, TF over GST control) | 1 fold enrichment (6-mer frequency, TF over GST control) | 1.09 fold enrichment (6-mer frequency, TF over GST control) |  |  |  |  |  | 
3 | CCACCG |  | 1 fold enrichment (6-mer frequency, TF over GST control) |  | 1.2 fold enrichment (6-mer frequency, TF over GST control) |  |  | 1.07 fold enrichment (6-mer frequency, TF over GST control) | 1.06 fold enrichment (6-mer frequency, TF over GST control) |  | 1.02 fold enrichment (6-mer frequency, TF over GST control) | 1.04 fold enrichment (6-mer frequency, TF over GST control) | 1.03 fold enrichment (6-mer frequency, TF over GST control) | 1.01 fold enrichment (6-mer frequency, TF over GST control) | 1.09 fold enrichment (6-mer frequency, TF over GST control) | 1.11 fold enrichment (6-mer frequency, TF over GST control) | 1.06 fold enrichment (6-mer frequency, TF over GST control) | 1.06 fold enrichment (6-mer frequency, TF over GST control)
